Data taken from PubChem BioAssay (NCATS).
Inconclusive results are not listed. A call without a number means that no potency is given here. Calls of active or inactive are those of the source. The call rests on the fitted dose curve; in most records, active means well fitted cell-killing curve with a large enough effect; inconclusive means small, poorly fitted or top-dose-only effect; inactive means flat fitted curve, though single readings scatter.

test: Quantitative highthroughput screen to assess conditional lethalithy of NOMO1 cells grown in RPMI1640 with untreated serum (RPMI+s) (AID 1963876); conditions: NOMO1 AML cells in RPMI+serum, CellTiter-Glo viability, 48 h; series mostly up to 45.8 µM; further: nearly all actives have a fitted effect of over 35% in size
Text: Assay Provider: Jason Cantor Ph.D.
Department of Biochemistry
University of Wisconsin-Madison, Madison, WI, USA
Chemical screening studies have identified drug sensitivities across hundreds of cancer cell lines but most putative therapeutics fail to translate. Discovery and development of drug candidates in models that more accurately reflect nutrient levels in human blood is a major challenge. Here we performed high-throughput screens in conventional versus Human Plasma-Like Medium (HPLM) to identify compounds that were "missed" when screening using the artificial culture condition. Sets of conditional anticancer compounds spanned phases of clinical development and included non-oncology drugs were assessed. […] We also traced conditional phenotypes for several chemotherapeutics to availability of HPLM-specific metabolites and confirmed others for compounds whose reported targets are encoded by nonessential genes. Our findings establish generalizable strategies for exploiting conditional lethality in HPLM to reveal therapeutic candidates and mechanisms of action in cancer cells.
Described herein are the results of each viability screens against three cell lines: NOMO1 (an acute myeloid leukemia cell line); P12-Ichikawa (a T-cell acute lymphoblastic leukemia); and SEM (a B-cell ALL). Each assay was screened using 3 different cell culture media: homemade human plasma-Like medium with 10% dialyzed fetal bovine serum (HPLM+ds); RPMI1640 with 10% untreated FBS and 5mM glucose (RPMI+s); and RPMI1640 with 10% dialyzed fetal bovine serum and 5 mM glucose (RPMI+ds).
PROTOCOL TABLE (as described by Inglese J, Shamu CE and Guy RK. 2007)
SEQUENCE No. (e.g., 1, 2, 3, etc.); […] (e.g., Cells, Incubation, Reagent, etc.); VALUE and DESCRIPTION.
1; Cells; 5 uL; white, solid bottom 1536-well Greiner assay plate.
2; Compounds; 23 nL; Kalypsis pin tool (Wako USA) equipped with a 1536-well pin head to transfer to the assay plates.
3; Incubation; 48 hours; 37C incubation.
4; Reagent; 3 uL; CellTiter Glo (Promega).
5; Incubation; 5 min, room temperature
6; Detection; Luminescence, Viewlux PerkinElmer.
NOTES (numbers refer to Sequence numbers above)
1. Briefly, 5 ul of cell reagent was dispensed using a Multidrop Combi Dispenser. The NOMO1 and SEM cells were plated at 500 cells/well and the P12-Ichikawa line at 1000 cells/well.
2. After seeding the cells, 23 nL of MIPE 4.1 library compounds (in DMSO) were added to each plate using a Kalypsys 1536 Pintool dispenser. Bortezomib at final concentration of […] and DMSO were added to each plate as positive and negative controls respectively. For each screen, MIPE 4.1 compounds were added over an eleven-point concentration range […] in 3-fold dilutions.
3. Each plate was covered with a stainless steel gasketed lid to prevent evaporation and incubated for 48 hour at 37C, 95% relative humidity, and 5% CO2.
4-5. Three microliter CellTilter-GloTM luminescent substrate mix (Promega) reagent was added to the assay plate and incubated at room temperature for 5 min.
6. The luminescence signal was measured using a ViewLux (PerkinElmer) multiplate reader with a 2 second exposure time per plate. Data for each compound were normalized as percent viability such that measurements for DMSO and the empty well controls in each plate were defined as 100% and 0%, respectively.
Potency means the concentration at half of the fitted maximal effect.

| SMILES | Potency |
| --- | --- |
| NS(=O)(=O)c1cc(Cl)c(Cl)c(S(N)(=O)=O)c1 | inactive |
| CC(C)c1ccc2oc3nc(N)c(C(=O)O)cc3c(=O)c2c1 | inactive |
| C[C@H](CCC(=O)O)[C@H]1CCC2C3C[C@H](O)[C@@H]4C[C@H](O)CC[C@]4(C)C3CC[C@@]21C (stereo not given in full) | inactive |
| COc1cc(NS(=O)(=O)c2ccc(N)cc2)nc(OC)n1 | inactive |
| Cc1c(C(=O)Nc2ccc(N3C[C@@H](C)O[C@@H](C)C3)nc2)cccc1-c1ccc(OC(F)(F)F)cc1 | 5.26 µM (active) |
| CCCn1c(=O)c2[nH]c(C34CC5CC3C[C@@H](C5)C4)nc2n(CCC)c1=O | inactive |
| C1COC(NC(C2CC2)C2CC2)=N1 | inactive |
| COc1cc2c(cc1-c1c(C)noc1C)ncc1[nH]c(=O)n([C@H](C)c3ccccn3)c12 | 3.32 µM (active) |
| O=C(Nc1ccc(F)c(C(F)(F)F)c1)Nc1nnc(-c2ccncc2)s1 | inactive |
| Nc1nc(N)c2nc(CNc3ccc(C(=O)NC(CCC(=O)O)C(=O)O)cc3)cnc2n1 (stereo not given) | inactive |
| Cc1ncc([N+](=O)[O-])n1CCO | inactive |
| CS(=O)(=O)c1ccc([C@@H](O)[C@@H](CO)NC(=O)C(Cl)Cl)cc1 | inactive |
| Cc1ccc(C(=O)Nc2ccc(Oc3cc4cnn(C)c4cc3-c3cn[nH]c3)c(F)c2)c(=O)n1-c1ccc(F)cc1 | 8.31 µM (active) |
| Nc1nc2c(ncn2COC(CO)CO)c(=O)[nH]1 | 26.4 µM (active) |
| CCCCS(=N)(=O)CCC(N)C(=O)O (stereo not given) | inactive |
| CC1(C)Cc2c(sc(NC(=S)NC(=O)c3ccccc3)c2C(=O)O)CO1 | inactive |
| O=c1cc(N2CCOCC2)oc2c(-c3cccc4c3sc3ccccc34)cccc12 | inactive |
| CC(C)c1onc(-c2c(Cl)cccc2Cl)c1COc1ccc(C=Cc2cccc(C(=O)O)c2)c(Cl)c1 | inactive |
| O=C1NC(=O)C(=Cc2ccc3c(c2)OC(F)(F)O3)S1 | inactive |
| CCOC(=O)N1c2ccc(C(F)(F)F)cc2[C@@H](N(Cc2cc(C(F)(F)F)cc(C(F)(F)F)c2)C(=O)OC)C[C@H]1CC | inactive |

| SMILES | Potency |
| --- | --- |
| CC(C)=CCCC(C)=CCCC(C)=CCCC(C)=CCCC(C)=CCCC(C)=CCCC(C)=CCCC(C)=CCCC(C)=CCO | inactive |
| O=C(CCCCCCC(=O)Nc1ccccc1)NO | 14.8 µM (active) |
| CCOC(=O)N1CCC(=C2c3ccc(Cl)cc3CCc3cccnc32)CC1 | inactive |
| CN(c1nccc(=O)[nH]1)C1CCN(c2nc3ccccc3n2Cc2ccc(F)cc2)CC1 | inactive |
| CCCCCCCCCC(=O)N[C@@H](Cc1c[nH]c2ccccc12)C(=O)N[C@H](CC(N)=O)C(=O)N[C@@H](CC(=O)O)C(=O)N[C@@H]1C(=O)NCC(=O)N[C@@H](CCCN)C(=O)N[C@@H](CC(=O)O)C(=O)N[C@H](C)C(=O)N[C@@H](CC(=O)O)C(=O)NCC(=O)N[C@H](CO)C(=O)N[C@@H]([C@@H](C)CC(=O)O)C(=O)N[C@@H](CC(=O)c2ccccc2N)C(=O)O[C@@H]1C | inactive |
| CCc1cc(C(N)=S)ccn1 | inactive |
| Cc1c(NC(=O)c2ccc(C(C)(C)C)cc2)cccc1-c1cn(C)c(=O)c(Nc2ccc(C(=O)N3CCOCC3)cc2)n1 | inactive |
| Cc1ccn(-c2ccc(-c3ncco3)cc2)c(=O)c1-c1ccc2nc(N)ncc2c1 | inactive |
| COc1ccnc(CS(=O)c2nc3ccc(OC(F)F)cc3[nH]2)c1OC (stereo not given) | inactive |
| CN(C)c1nc(N(C)C)nc(N(C)C)n1 | inactive |
| C=C(C)[C@@H]1CC[C@]2(C)CC[C@]3(C)[C@H](CC[C@@H]4[C@@]5(C)CC[C@H](O)C(C)(C)[C@H]5CC[C@]43C)[C@@H]12 | inactive |
| COc1ccc(OC)c(-c2nnc3ccc(-c4ccc(OC)c(O[C@@H]5CCOC5)c4)nn23)c1 | inactive |
| CC(C)(C)c1cc(C(=O)O)c(NC(=O)Nc2ccc3[nH]ncc3c2)s1 | inactive |
| COc1ccc2c(c1)c(CC(=O)OCC(=O)O)c(C)n2C(=O)c1ccc(Cl)cc1 | inactive |
| C[C@H](CCC(=O)O)[C@H]1CC[C@H]2[C@H]3[C@@H](CC[C@]12C)[C@@]1(C)CC[C@@H](O)C[C@H]1C[C@@H]3O | inactive |
| C[C@@H]1CC=CC=CC=CC=C[C@@H](O[C@@H]2O[C@H](C)[C@@H](O)[C@H](N)[C@H]2O)C[C@@H]2O[C@](O)(C[C@@H](O)C[C@@H]3O[C@@H]3C=CC(=O)O1)C[C@H](O)[C@@H]2C(=O)O | inactive |
| CCn1cc(C(=O)O)c(=O)c2cc(F)c(N3CCNCC3)cc21 | inactive |
| COc1cc(C(C)=O)ccc1OCCCN1CCC(c2noc3cc(F)ccc23)CC1 | inactive |
| CNC1CCCN(c2c(F)cc3c(=O)c(C(=O)O)cn(C4CC4)c3c2OC)C1 (stereo not given) | inactive |
| Nc1ccc(C(=O)Nc2cccc(-c3nc(N4CCOCC4)c4oc5ncccc5c4n3)c2)cn1 | inactive |
